Assay results as given in PubChem BioAssay AID1159580 (chemical genetic matrix, 2015).
Several values for one entry are separate records, joined by “and”; a condition that tells them apart may be missing. Equal entries are not always repeated. The campaign covered roughly 5,500 compounds. About 2,000 (36%) were called active. Another 18% or so got no clear call; they are omitted. No stated cut-off is given here; in the data, active means normalized growth mostly below about 0.91 (no sharp cut-off); inconclusive means no clear call, values can overlap the other calls; inactive means mostly above about 0.92. Some of the results follow.

Test: chemical genetic growth profiling, strain panel (AID 1159580);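 further: tested at 20 µM; growth read once vehicle control cultures reached saturation at 30 °C; 1 = growth at the plate median or of vehicle wells; lower values mean less growth of the strain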
Conditions: S. cerevisiae deletion strains, growth OD

Measured: normalized growth

COC1=CC(C)[C@@H]2C[C@H]3OC(=O)C[C@H]4C(C)=C(OC)C(=O)C([C@@]34C)[C@@]2(C)C1=O (some centres undefined)
inactive: locus YAL021C, strain ccr4, hits give low values 0.997 | locus YAL026C, strain drs2, hits give low values 0.979 | locus YAL030W, strain snc1, hits give low values 0.988 | locus YBL061C, strain skt5, hits give low values 0.987 | locus YBR009C, strain hhf1, hits give low values 0.962 | locus YBR021W, strain FUR4, hits give low values 0.994 | locus YBR023C, strain chs3, hits give low values 0.978 | locus YBR171W, strain sec66, hits give low values 0.977 | locus YBR229C, strain ROT2, hits give low values 1.01 | locus YBR231C, strain swc5, hits give low values 0.988 | locus YBR279W, strain paf1, hits give low values 0.985 | locus YCL011C, strain gbp2, hits give low values 0.977 | locus YCL016C, strain dcc1, hits give low values 0.981 | locus YCL029C, strain bik1, hits give low values 1.02 | locus YCL061C, strain MRC1, hits give low values 0.99 | locus YCL069W, strain vba3, hits give low values 0.981 | locus YCR088W, strain abp1, hits give low values 0.978 | locus YDL005C, strain med2, hits give low values 0.975 | locus YDL035C, strain GPR1, hits give low values 1.01 | locus YDL040C, strain nat1, hits give low values 0.981 | locus YDL074C, strain BRE1, hits give low values 1.03 | locus YDL101C, strain DUN1, hits give low values 1.01 | locus YDL185W, strain tfp1, hits give low values 1.02 | locus YDL192W, strain arf1, hits give low values 1.02 | locus YDR001C, strain nth1, hits give low values 0.976 | locus YDR069C, strain doa4, hits give low values 0.984 | locus YDR101C, strain arx1, hits give low values 1.02 | locus YDR137W, strain rgp1, hits give low values 1 | locus YDR159W, strain sac3, hits give low values 0.988 | locus YDR162C, strain NBP2, hits give low values 1.03 | locus YDR195W, strain ref2 0.966 | locus YDR297W, strain sur2, hits give low values 0.978 | locus YDR318W, strain mcm21, hits give low values 1 | locus YDR334W, strain swr1, hits give low values 0.971 | locus YDR335W, strain msn5, hits give low values 0.986 | locus YDR388W, hits give low values 1 | locus YDR392W, strain spt3, hits give low values 0.88 | locus YDR502C, strain sam2, hits give low values 1.01 | locus YEL003W, strain gim4, hits give low values 0.975 | locus YEL037C, strain rad23, hits give low values 0.972 | locus YEL061C, strain CIN8 (second series), hits give low values 0.965 | locus YEL061C, strain CIN8, hits give low values 1.01 | locus YER015W, strain faa2, hits give low values 0.983 | locus YER016W, strain bim1, hits give low values 0.973 | locus YER110C, hits give low values 1.01 | locus YER111C, strain swi4, hits give low values 0.972 | locus YER155C, strain BEM2 (second series), hits give low values 0.978 | locus YER155C, strain BEM2, hits give low values 1 | locus YER167W, strain BCK2, hits give low values 1.01 | locus YFR010W, strain ubp6, hits give low values 0.98 | locus YGL078C, strain dbp3, hits give low values 1.02 | locus YGL086W, strain mad1, hits give low values 1.02 | locus YGL167C, strain pmr1, hits give low values 0.968 | locus YGL173C, strain kem1, hits give low values 0.973 | locus YGL227W, strain vid30, hits give low values 0.968 | locus YGL240W, strain doc1, hits give low values 0.972 | locus YGL248W, strain PDE1, hits give low values 1.03 | locus YGL253W, strain hxk2, hits give low values 0.983 | locus YGR078C, strain PAC10, hits give low values 1.04 | locus YGR135W, strain pre9, hits give low values 1.02 | locus YGR229C, strain SMI1, hits give low values 1.03 | locus YGR252W, strain gcn5, hits give low values 1.04 | locus YHR013C, strain ard1, hits give low values 0.926 | locus YHR027C, strain rpn1, hits give low values 0.989 | locus YHR030C, strain SLT2, hits give low values 1.01 and 1.04 | locus YHR079C, strain IRE1 (second series), hits give low values 1.01 | locus YHR079C, strain IRE1, hits give low values 1.01 | locus YHR094C, strain hxt1, hits give low values 1.03 | locus YHR129C, strain ARP1, hits give low values 1.01 | locus YHR142W, strain chs7, hits give low values 0.981 | locus YHR200W, strain rpn10, hits give low values 1.01 | locus YIL066C, strain RNR3, hits give low values 1.02 | locus YIL073C, strain SPO22, hits give low values 1.06 | locus YIL125W, strain kgd1, hits give low values 1.01 | locus YIR030C, strain dcg1, hits give low values 1.02 | locus YJL092W, strain hpr5, hits give low values 0.975 | locus YJL095W, strain BCK1 (second series), hits give low values 0.98 | locus YJL095W, strain BCK1, hits give low values 1.05 and 1.02 | locus YJL115W, strain asf1, hits give low values 0.978 | locus YJL129C, strain trk1, hits give low values 0.971 | locus YJL134W, strain LCB3, hits give low values 1.01 | locus YJL154C, strain vps35, hits give low values 0.975 | locus YJL164C, strain tpk1, hits give low values 0.989 | locus YJL166W, strain qcr8, hits give low values 0.987 | locus YJL168C, strain set2, hits give low values 1.01 | locus YJL187C, strain SWE1 (second series), hits give low values 1.03 | locus YJL187C, strain SWE1, hits give low values 0.993 | locus YJR043C, strain POL32, hits give low values 1 | locus YJR066W, strain TOR1, hits give low values 0.993
